The values that follow come from PubChem BioAssay (Tox21).

SMILES strings stand for the structures. Records with an inconclusive call do not appear. Calls of active or inactive are those of the source. Unless noted, calls come from the whole dose curve; as a rule, active = well fitted curve in the direction sought with a large enough effect in the repeat runs; inconclusive = weak or mixed curves; inactive = no such curve, though single readings can be large; an effect the other way counts as inactive or inconclusive.

Assay [1] in a line: qHTS assay to identify small molecule agonists of the sonic hedgehog signaling (Shh) pathway (AID 1259368; calls by dose curve;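 note: NIH/3T3-derived 3T3Gli1-Luc cells carrying a stable Gli1-driven firefly luciferase reporter; series mostly up to about 92 µM; nearly all actives have a fitted effect of over 15% in size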). A digest of the protocol:
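A Gli1 transcriptional response element controlled firefly luciferase in 3T3Gli1-Luc cells. Compounds and a positive control were added 4 hr after plating, and cells were incubated a further 24 hr at 37 C before luminescence detection.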
(In general: qHTS replaces the single test concentration by a dilution series.)

A short description of assay [2]: qHTS assay to identify small molecule antagonists of the sonic hedgehog signaling (Shh) pathway (AID 1259369; calls by dose curve; note: nearly all actives have a fitted effect of over 45% in size). Put shortly:
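For antagonist detection, the reporter line received test compounds together with conditioned medium, incubated 24hr at 37 C, 5% CO2, then luminescence was recorded following 30min room-temperature luciferase reagent incubation.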

The target in assay [3] is Estrogen receptor beta (Homo sapiens) (UniProt Q92731). In words: qHTS assay to identify small molecule agonists of the estrogen receptor beta (ER-beta) signaling pathway (AID 1259377; active = well fitted activation curve with a large enough effect in the signal ratio in the repeat runs, not every such curve was filed as active; the % refers to the signal ratio). A digest of the protocol:
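Read-out: beta-lactamase FRET fluorescence. Cell line: ER-beta-UAS-bla HEK293T in 2% charcoal-stripped FBS. Exposure: 16 hr at 37C. Substrate step: 2 h at room temperature.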

Assay [4] has the same target. In words: qHTS assay to identify small molecule antagonists of the estrogen receptor beta (ER-beta) signaling pathway (AID 1259378; active = well fitted inhibition curve with a large enough effect in the signal ratio in the repeat runs, not every such curve was filed as active; the % refers to the signal ratio). Put shortly: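 ER-beta-UAS-bla HEK293T cells in 2% charcoal-stripped FBS medium treated with compound plus 1nM final 17-beta-estradiol for 16 hr at 37C. Beta-lactamase reporter read by FRET substrate fluorescence after 2 hours at room temperature.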

Assay [5] in a line: qHTS assay to identify small molecule agonists of the estrogen receptor beta (ER-beta) signaling pathway - cell viability counter screen (AID 1259380). Note: nearly all actives have a fitted effect of over 30% in size. Put shortly:
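CellTiter-Glo read, 30 min RT, same wells as bla assay; cells ER-beta-UAS-bla HEK293T; 16 hr compound, 37C; medium 2% charcoal-stripped FBS.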

The nature of assay [6]: qHTS assay to identify small molecule antagonists of the estrogen receptor beta (ER-beta) signaling pathway - cell viability counter screen (AID 1259382). Note: series mostly up to about 92 µM; nearly all actives have a fitted effect of over 55% in size. A digest of the protocol:
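In this multiplexed counter screen, cells were seeded at 2,000 per well in medium with 2% charcoal-stripped FBS and incubated 6 hr before compound and 1nM final E2 were added. Sixteen hours later, ATP-based luminescence reported viability.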

The nature of assay [7]: qHTS assay to identify small molecule agonists or antagonists of the thyroid stimulating hormone receptor (TSHR) signaling pathway - wild type cell line counter screen (AID 1259384; calls by dose curve). Put shortly:
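Wild-type Hek293 cells, 800/well, 18 h at 37C, then compound with Ro20-1724 for 30 min RT. cAMP by HTRF (cAMP-d2/anti-cAMP cryptate), 1 h RT, fluorescence read. 15 concentrations, triplicates.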

In assay [8] the target is Thyrotropin receptor (Homo sapiens) (UniProt P16473). In words: qHTS assay to identify small molecule antagonists of the thyroid stimulating hormone receptor (TSHR) signaling pathway (AID 1259385; calls by dose curve; note: nearly all actives have a fitted effect of over 20% in size). A digest of the protocol:
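TSHR-HEK293 cells (800/well) plated 18 h, then compounds with Ro20-1724 and TSH at 1.5 ng/mL final, 30 min at room temperature. cAMP quantified by HTRF (cAMP-d2/anti-cAMP-cryptate, 1 h); 15 concentrations in triplicate.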

Assay [9] is described as follows: qHTS assay to identify small molecule agonists of the estrogen receptor alpha (ER-alpha) signaling pathway in the presence of an antagonist - cell viability counter screen (AID 1259386).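 Note: series mostly up to about 92 µM; cells exposed to compounds for 22 h at 37 °C before the viability read; nearly all actives have a fitted effect of over 30% in size.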 Put shortly: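 Viability counter screen using VM7Luc4E2 (full-length ER-alpha, four ERE-luciferase). The cells were treated with compounds alongside ICI-182,780 10.0nM for 22hr, and live-cell protease fluorescence was quantified with CellTiter-Fluor.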

For assay [10], the target named is Progesterone receptor (Homo sapiens) (UniProt P06401). In words: qHTS assay to identify small molecule agonists of the progesterone receptor (PR) signaling pathway (AID 1346784; calls by dose curve; note: nearly all actives have a fitted effect of over 30% in size). Put shortly: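 Compounds were tested for PR agonism in HEK 293T cells bearing a beta-lactamase gene under UAS control. Treatment lasted 16 hr at 37C; signal came from fluorescence of a FRET substrate.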

For assay [11] the target is unchanged. Nature of the assay: qHTS assay to identify small molecule antagonists of the progesterone receptor (PR) signaling pathway (AID 1346795; active = well fitted inhibition curve with a large enough effect in the signal ratio in the repeat runs, not every such curve was filed as active; the % refers to the signal ratio; note: potency is the fitted concentration of half-maximal effect). A digest of the protocol:
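In HEK293T cells bearing the PR-UAS-bla reporter, compound effects on promegestone-driven (1 nM) beta-lactamase expression are assessed after 16 hr using a fluorescent FRET substrate incubated 2 hr at room temperature.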

A short description of assay [12]: qHTS assay to identify small molecule antagonists of the progesterone receptor (PR) signaling pathway - cell viability counter screen (AID 1346798). Note: series mostly up to about 92 µM; nearly all actives have a fitted effect of over 50% in size. A digest of the protocol:
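Following a 4 hr attachment, PR-UAS-bla HEK293T cells in charcoal-stripped FBS medium were exposed to compounds with R5020 for 16 hr; CellTiter-Glo was added and luminescence read after 30 min at room temperature.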

The nature of assay [13]: qHTS assay to identify small molecule agonists of the progesterone receptor (PR) signaling pathway - cell viability counter screen (AID 1346799; calls by dose curve; note: nearly all actives have a fitted effect of over 45% in size). A digest of the protocol:
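Here, 3,000 PR-UAS-bla HEK293T cells per well were treated with compounds for 16 hr after a 6 hr preincubation at 37C and 5% CO2; cell viability is the CellTiter-Glo luminescence signal.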

Assay [14] is described as follows: qHTS assay to identify small molecule antagonists of the TGF-beta/Smad signaling pathway - cell viability counter screen (AID 1346824). Note: nearly all actives have a fitted effect of over 50% in size. A digest of the protocol:
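SBE-bla HEK 293T cells, incubated overnight, then compound plus 0.25 ng/mL TGF-beta1 (stock added) for 5 hr at 37 C. Viability was read in the same wells by CellTiter-Glo luminescence after 30 min at room temperature.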

Assay [15] is described as follows: qHTS assay to identify small molecule agonists of the TGF-beta/Smad signaling pathway - cell viability counter screen (AID 1346829). Note: top concentration of the series differs between compounds; nearly all actives have a fitted effect of over 45% in size. A digest of the protocol:
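Here the cytotoxicity of library compounds is measured in SBE-bla HEK 293T cells treated for 5 hr, using CellTiter-Glo added to wells already read for the beta-lactamase reporter.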

Assay [16] can be described thus: qHTS assay to identify small molecule agonists of the TGF-beta/Smad signaling pathway (AID 1346859; active = well fitted activation curve with a large enough effect in the signal ratio in the repeat runs, not every such curve was filed as active; the % refers to the signal ratio; note: series mostly up to about 77 µM). Put shortly: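 Each well held 4,000 SBE-bla HEK 293T cells incubated overnight before compound addition; 5 hr later the cleavable FRET substrate went on for 2 hr at room temperature, and fluorescence was read at two emissions.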
Assay [17] addresses Thyrotropin-releasing hormone receptor (Homo sapiens) (UniProt P34981). In words: qHTS assay to identify small molecule antagonists of the thyrotropin-releasing hormone receptor (TRHR) signaling pathway (AID 1346877; active = well fitted inhibition curve with a large enough effect in the repeat runs, not every such curve was filed as active; note: series mostly up to about 51 µM). Put shortly:
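Following an 18 h incubation at 37 °C and a 2 h calcium dye load, TRHR-HEK293 cells were exposed to compound (5 min, room temperature) and challenged with TRH, 1 nM final.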

A short description of assay [18]: qHTS assay to identify small molecule agonists of the androgen receptor (AR) signaling pathway in the presence of an antagonist - cell viability counter screen (AID 1259379).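 Note: MDA-kb2 human breast cancer cells carrying an MMTV luciferase reporter; series mostly up to about 92 µM; nearly all actives have a fitted effect of over 25% in size.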 Put shortly: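 Seed MDA-kb2 at 3,000 cells/well; incubate 5 hr, 37C, 0% CO2. Add nilutamide to 3.0uM final, then pin compounds at 15 concentrations. Incubate 16 hr. Add CellTiter-Fluor at 15 hr, read fluorescence after 1 hr.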

Assay [19] has as its target Androgen receptor (Homo sapiens) (UniProt P10275). In words: qHTS assay to identify small molecule agonists of the androgen receptor (AR) signaling pathway in the presence of an antagonist (AID 1259381; calls by dose curve; note: nearly all actives have a fitted effect of over 15% in size). A digest of the protocol: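 Test compounds at 15 concentrations were incubated for 16hr with MDA-kb2 reporter cells in presence of 3.0uM nilutamide (final). Signal: ONE-Glo luciferase luminescence.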

Assay [20] deals with Estrogen receptor (Homo sapiens) (UniProt P03372). In words: qHTS assay to identify small molecule agonists of the estrogen receptor alpha (ER-alpha) signaling pathway in the presence of an antagonist (AID 1259383; calls by dose curve; note: top concentration of the series differs between compounds; nearly all actives have a fitted effect of over 15% in size). Put shortly:
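Stably transfected VM7Luc4E2 reporter cells, kept 5 days in charcoal-stripped serum, received ICI-182,780 at 10.0nM final before compound addition. Following 22hr incubation at 37C and 5% CO2, luciferase signal was read by luminescence.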

Sequence of Thyrotropin-releasing hormone receptor (Homo sapiens) (P34981 whole entry, looked up): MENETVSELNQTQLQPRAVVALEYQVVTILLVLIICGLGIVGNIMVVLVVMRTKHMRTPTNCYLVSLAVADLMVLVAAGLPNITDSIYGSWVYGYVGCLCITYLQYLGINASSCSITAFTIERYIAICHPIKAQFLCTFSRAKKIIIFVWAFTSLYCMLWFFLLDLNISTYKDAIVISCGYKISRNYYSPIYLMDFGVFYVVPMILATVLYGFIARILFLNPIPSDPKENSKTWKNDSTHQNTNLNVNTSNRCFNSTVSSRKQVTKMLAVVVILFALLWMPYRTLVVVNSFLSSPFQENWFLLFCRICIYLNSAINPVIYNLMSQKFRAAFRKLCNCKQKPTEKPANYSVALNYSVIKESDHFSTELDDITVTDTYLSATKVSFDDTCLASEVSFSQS
Sequence of Progesterone receptor (Homo sapiens) (P06401 whole entry, looked up): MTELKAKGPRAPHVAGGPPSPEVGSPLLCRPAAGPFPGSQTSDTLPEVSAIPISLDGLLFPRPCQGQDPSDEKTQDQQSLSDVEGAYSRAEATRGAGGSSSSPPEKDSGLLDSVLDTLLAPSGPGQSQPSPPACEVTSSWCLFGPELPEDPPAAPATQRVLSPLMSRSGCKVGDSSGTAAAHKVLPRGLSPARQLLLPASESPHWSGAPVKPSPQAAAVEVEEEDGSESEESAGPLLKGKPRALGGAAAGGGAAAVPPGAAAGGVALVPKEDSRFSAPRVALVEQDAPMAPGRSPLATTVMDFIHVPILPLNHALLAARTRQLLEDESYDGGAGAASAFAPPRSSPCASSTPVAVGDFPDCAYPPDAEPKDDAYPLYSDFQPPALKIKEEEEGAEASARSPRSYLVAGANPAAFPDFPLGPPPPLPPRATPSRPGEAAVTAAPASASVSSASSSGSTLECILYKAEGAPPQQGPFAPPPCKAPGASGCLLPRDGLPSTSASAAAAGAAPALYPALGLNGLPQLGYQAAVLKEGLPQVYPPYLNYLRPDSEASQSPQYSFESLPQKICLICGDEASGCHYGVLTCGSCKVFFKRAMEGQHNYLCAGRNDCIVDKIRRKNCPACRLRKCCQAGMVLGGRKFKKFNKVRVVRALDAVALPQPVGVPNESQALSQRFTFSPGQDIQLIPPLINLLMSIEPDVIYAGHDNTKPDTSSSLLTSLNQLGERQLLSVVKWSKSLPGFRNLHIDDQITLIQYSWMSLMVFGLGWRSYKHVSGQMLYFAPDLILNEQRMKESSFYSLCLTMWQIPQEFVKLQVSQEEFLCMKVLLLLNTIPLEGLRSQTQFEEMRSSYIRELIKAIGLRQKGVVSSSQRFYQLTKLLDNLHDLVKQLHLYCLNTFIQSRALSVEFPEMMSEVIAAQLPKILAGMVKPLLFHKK
Sequence of Estrogen receptor beta (Homo sapiens) (Q92731 whole entry, looked up): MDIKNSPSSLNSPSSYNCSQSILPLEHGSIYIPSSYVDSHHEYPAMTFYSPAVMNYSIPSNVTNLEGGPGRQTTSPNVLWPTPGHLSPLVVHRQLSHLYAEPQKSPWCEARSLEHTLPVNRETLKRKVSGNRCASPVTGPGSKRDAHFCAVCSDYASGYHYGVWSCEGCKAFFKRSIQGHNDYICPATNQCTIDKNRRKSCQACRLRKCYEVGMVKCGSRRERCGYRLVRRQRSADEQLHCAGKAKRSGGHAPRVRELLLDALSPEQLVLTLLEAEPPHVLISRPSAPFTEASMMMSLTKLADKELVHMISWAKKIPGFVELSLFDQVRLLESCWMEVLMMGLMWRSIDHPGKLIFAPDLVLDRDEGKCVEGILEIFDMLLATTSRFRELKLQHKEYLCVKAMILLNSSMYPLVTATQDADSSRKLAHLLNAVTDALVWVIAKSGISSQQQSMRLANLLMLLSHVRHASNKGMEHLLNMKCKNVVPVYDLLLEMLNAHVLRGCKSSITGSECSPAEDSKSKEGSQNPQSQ
Sequence of Estrogen receptor (Homo sapiens) (P03372 whole entry, looked up): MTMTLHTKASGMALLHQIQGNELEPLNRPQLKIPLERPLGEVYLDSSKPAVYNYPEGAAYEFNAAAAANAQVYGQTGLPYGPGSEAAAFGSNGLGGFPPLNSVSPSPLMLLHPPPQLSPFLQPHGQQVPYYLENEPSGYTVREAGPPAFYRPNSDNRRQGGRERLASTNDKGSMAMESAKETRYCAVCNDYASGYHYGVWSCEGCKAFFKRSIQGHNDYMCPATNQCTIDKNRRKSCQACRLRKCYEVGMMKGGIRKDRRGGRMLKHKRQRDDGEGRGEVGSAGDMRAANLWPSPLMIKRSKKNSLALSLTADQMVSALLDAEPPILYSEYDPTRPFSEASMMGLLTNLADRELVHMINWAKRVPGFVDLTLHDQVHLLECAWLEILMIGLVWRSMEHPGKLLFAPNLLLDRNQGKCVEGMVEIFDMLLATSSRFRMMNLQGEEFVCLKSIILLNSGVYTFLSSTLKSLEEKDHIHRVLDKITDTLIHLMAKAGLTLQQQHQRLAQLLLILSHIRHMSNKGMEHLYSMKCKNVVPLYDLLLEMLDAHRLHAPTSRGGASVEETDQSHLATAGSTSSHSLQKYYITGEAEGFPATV
Sequence of Thyrotropin receptor (Homo sapiens) (P16473 whole entry, looked up): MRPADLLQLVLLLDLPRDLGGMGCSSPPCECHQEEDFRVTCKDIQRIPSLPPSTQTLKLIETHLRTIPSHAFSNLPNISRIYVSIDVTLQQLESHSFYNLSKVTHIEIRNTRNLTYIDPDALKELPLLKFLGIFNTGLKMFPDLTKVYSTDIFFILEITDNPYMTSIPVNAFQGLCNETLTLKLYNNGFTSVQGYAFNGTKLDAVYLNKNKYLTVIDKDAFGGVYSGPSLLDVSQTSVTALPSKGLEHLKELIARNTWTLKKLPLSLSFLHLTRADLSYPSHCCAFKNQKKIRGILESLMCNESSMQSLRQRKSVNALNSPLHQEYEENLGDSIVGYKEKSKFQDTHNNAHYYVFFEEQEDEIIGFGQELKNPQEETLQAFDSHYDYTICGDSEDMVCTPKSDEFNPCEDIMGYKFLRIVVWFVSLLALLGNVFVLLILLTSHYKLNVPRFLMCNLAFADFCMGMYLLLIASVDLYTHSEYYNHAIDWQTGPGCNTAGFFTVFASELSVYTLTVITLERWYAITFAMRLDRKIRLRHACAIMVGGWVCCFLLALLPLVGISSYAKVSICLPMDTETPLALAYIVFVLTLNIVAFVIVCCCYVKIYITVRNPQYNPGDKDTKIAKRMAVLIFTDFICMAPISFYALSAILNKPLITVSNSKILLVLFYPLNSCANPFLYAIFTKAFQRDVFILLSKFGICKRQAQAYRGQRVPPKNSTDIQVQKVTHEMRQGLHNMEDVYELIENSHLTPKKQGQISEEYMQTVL
Sequence of Androgen receptor (Homo sapiens) (P10275 whole entry, looked up): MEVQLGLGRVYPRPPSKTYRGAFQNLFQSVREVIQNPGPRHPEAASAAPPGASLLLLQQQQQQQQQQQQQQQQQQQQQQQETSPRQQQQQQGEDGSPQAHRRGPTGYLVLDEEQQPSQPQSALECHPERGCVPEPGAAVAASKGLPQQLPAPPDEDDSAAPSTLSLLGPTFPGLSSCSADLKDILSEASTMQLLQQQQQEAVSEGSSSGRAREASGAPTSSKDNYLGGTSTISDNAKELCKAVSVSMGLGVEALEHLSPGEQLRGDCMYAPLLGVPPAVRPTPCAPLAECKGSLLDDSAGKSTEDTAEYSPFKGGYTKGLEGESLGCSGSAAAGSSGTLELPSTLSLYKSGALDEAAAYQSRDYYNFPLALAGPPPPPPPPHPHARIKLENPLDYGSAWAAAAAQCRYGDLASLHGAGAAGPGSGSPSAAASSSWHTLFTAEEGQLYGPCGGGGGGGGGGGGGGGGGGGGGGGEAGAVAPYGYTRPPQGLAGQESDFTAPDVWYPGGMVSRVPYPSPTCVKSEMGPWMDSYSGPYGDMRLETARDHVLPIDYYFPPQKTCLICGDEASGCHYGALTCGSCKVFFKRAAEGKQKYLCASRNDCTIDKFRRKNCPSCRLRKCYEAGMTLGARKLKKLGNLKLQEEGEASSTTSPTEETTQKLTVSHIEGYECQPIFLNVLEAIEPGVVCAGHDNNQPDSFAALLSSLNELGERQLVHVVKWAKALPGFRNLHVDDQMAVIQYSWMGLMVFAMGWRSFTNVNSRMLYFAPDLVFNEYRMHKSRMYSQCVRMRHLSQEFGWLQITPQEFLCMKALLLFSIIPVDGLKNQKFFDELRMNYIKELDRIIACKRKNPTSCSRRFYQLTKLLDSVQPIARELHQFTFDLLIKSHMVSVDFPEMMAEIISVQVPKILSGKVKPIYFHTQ

On to `C=CC[N+](C)(C)CC=C`, for which the call in [1], in assay [6], in [7], in [8], in assay [12] and in assay [13] was inactive. The compound was called inactive in assay [14], in [15], in assay [16] and in assay [17]. Moreover, the Potency entry in assay [2], in assay [3], in assay [4], in assay [5], in assay [9] and in assay [10] was “inactive” throughout. Moreover, the Potency result in [11] was “inactive”.

Take `NC(=S)NNC(N)=S`: the compound was classed as inactive in assay [1], in assay [6], in assay [8], in [12], in assay [13] and in [14]. In addition, the compound was called inactive in assay [15], in [16] and in assay [17]. In addition, the Potency result in assay [2], in assay [18], in [5], in assay [9], in assay [10] and in [11] was “inactive” each time.

Turning to `O=C(O)c1ccc(C(=O)O)c(C(=O)O)c1`, the compound was called inactive in assay [1], in assay [6], in [7], in assay [8], in assay [12] and in [13]. Moreover, the compound was classed as inactive in assay [14], in assay [15], in assay [16] and in [17]. Also, the Potency entry in [2], in assay [5], in [19], in assay [20], in assay [9] and in [10] was “inactive” throughout. The Potency result in assay [11] is “inactive”.

On to `CC(CCl)OP(=O)(OC(C)CCl)OC(C)CCl` (stereo not drawn), for which the outcome in assay [1], in assay [6], in assay [7], in [8], in assay [12] and in [13] was inactive. The result in assay [14], in [15], in assay [16] and in [17] was inactive. Further, the Potency result in assay [3], in assay [4], in [18], in assay [5], in assay [20] and in assay [9] was “inactive” throughout. Moreover, the Potency result in assay [10] was “inactive”. In addition, in assay [11], the Potency was 54.6 µM (active).

Regarding `C=CCCCCCCCCC(=O)O`, the call in assay [1], in assay [6], in [7], in assay [8], in assay [12] and in [13] was inactive. The outcome in assay [14], in [15], in assay [16] and in assay [17] was inactive. For the same compound, the Potency entry in assay [2], in [3], in assay [5], in [9], in assay [10] and in [11] was “inactive” each time.

For the compound `CC(C)c1cccc(C(C)C)c1`, the result in [1], in assay [6], in [7], in [8], in [12] and in assay [13] was inactive. In addition, the call in assay [14], in assay [15] and in [16] was inactive. Besides, the Potency result in assay [2], in assay [5], in assay [20] and in assay [9] was “inactive” each time.

For the compound `O=C1C(c2[nH]c3ccccc3c2O)=Nc2ccccc21`, the result in [1], in assay [6], in assay [7], in assay [8], in [12] and in assay [13] was inactive. Also, the compound was classed as inactive in [14], in assay [15], in assay [16] and in assay [17]. For the same compound, the Potency result in assay [2], in assay [4], in [18], in assay [5], in assay [9] and in [10] was “inactive” throughout. In addition, the Potency result in [11] was “inactive”.

Regarding `CCCOC(=O)c1ccccc1`, the result in assay [1], in [6], in [8], in [12], in assay [13] and in assay [14] was inactive. The result in assay [15] and in [16] was inactive. Also, the Potency entry in [2], in [5], in assay [9], in assay [10] and in assay [11] was “inactive” each time.

Turning to `O=C1c2ccccc2CCc2ccccc21`, the compound was called inactive in assay [1], in [6], in assay [7], in assay [8], in [12] and in [13]. The call in [14], in assay [15], in assay [16] and in [17] was inactive. In addition, the Potency result in assay [2], in [3], in assay [4], in assay [5], in assay [9] and in assay [10] was “inactive” throughout. In addition, the Potency in assay [11] was 27.9 µM (active).
